# Screening results as filed in PubChem BioAssay.
# Integrin act MD: integrin-mediated muscular dystrophy alleviation activation | alpha7betagal myoblasts, beta-gal FDG fluorescence, 48 h | Potency, µM (series often up to 38.3 µM), without a hit: at the top dose activation, most hits filed as activators | 350,000 compounds, 0.064% hits;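 also: potency is read from the fitted curve at half-maximal effect; 100% = response of the positive control SU9516; nearly all actives have a fitted effect of over 60% in size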
#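 Alpha7betagal+/- myoblasts (passage 13) were plated 16-24 hr, then exposed to compounds (1:260 dilution of DMSO stock) for 48 hours at 37C. After MPER lysis, β-galactosidase reporter activity was read as FDG fluorescence (ex 480/em 540) after 30 minutes.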
# USP2a inh: inhibitors of human ubiquitin-specific protease USP2a. USP2 core, Ub-CHOP2 coupled fluorogenic reporter, 485/531. Potency, µM (top dose mostly 38.3 µM), without a hit: top-dose activity change, negative = inhibition, most hits filed as inhibitors. 330,000 compounds, 0.01% hits;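 also: potency is read from the fitted curve at half-maximal effect; plate controls were DMSO wells for no effect and full inhibition by NEM control for full effect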
#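 Deubiquitinase activity read as fluorescence (485/531 nm) after Ub-CHOP2 cleavage activates the enterokinase reporter on its substrate; USP2 core 10nM, Ub-CHOP2 and substrate 25nM each, 30min compound preincubation then 60min RT; data normalized to NEM, curves fitted.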
# IL2 activator: activators of IL-2. AID 652025. IL-2 activation reporter assay, cell-based qHTS; stimulated with anti-CD3/CD4/CD28 beads; in transgenic mouse T cells. activation, % (series mostly up to about 46 µM). 360,000 compounds, 0.065% hits; in the data active = activation above about 50%; inconclusive = mostly about 30% to 49%; also: 0% is about no effect
#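 EGFP and DsRed fluorescence is measured by plate cytometry in unstimulated transgenic mouse T cells exposed to compound for 60 minutes, then stimulated 18 hours at 37 degrees C with anti-CD3/anti-CD4 beads plus anti-CD28.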
# PKM2 activator: activators of human pyruvate kinase M2; P14618; purified PKM2, Kinase-Glo ATP luminescence, activation; response scale: 0% is enzyme alone, no compound; Potency, µM (top dose mostly 57.5 µM), without a hit: at the highest dose activation, hits mostly activators; 260,000 compounds, 0.34% hits; AID 1631; also: potency is read from the fitted curve at half-maximal effect; % is scaled to controls: 0 for no effect and ±100 for the full control effect; nearly all actives have a fitted effect of over 55% in size
#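 Kinase-Glo luminescence reports ATP generated from ADP (0.1 mM) and PEP (0.5 mM) by purified hPK-M2 after 1 h at room temperature, pH 7.2 imidazole buffer; intermediate enzyme activity allows detecting inhibitors and activators.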
# Pin1 inhibitor: inhibitors of human Pin1. Potency, µM (top dose mostly 115 µM), inactives show top-dose activity, negative = inhibition, hits mostly inhibitors. Q13526. 390,000 compounds, 0.009% hits. Pin1 FP peptide displacement, HiFluor488, 10 min. AID 504891; active = well fitted inhibition curve with a large enough effect in the polarisation, with a control signal flat, not every such curve was filed as active; inconclusive = small, poorly fitted or top-dose-only effect, or effect the other way, or a change in a side signal; inactive = no such curve, though single readings can be large or run the other way; the % refers to the polarisation; also: potency is read from the fitted curve at half-maximal effect; % is scaled to controls: 0 for no effect and ±100 for the full control effect
# Target sequence (Q13526 whole entry, looked up): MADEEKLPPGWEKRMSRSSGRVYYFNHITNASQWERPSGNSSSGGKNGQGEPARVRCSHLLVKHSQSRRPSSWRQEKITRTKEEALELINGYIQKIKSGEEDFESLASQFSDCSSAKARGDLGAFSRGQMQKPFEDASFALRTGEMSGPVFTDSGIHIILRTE
# ClpP mod: qHTS Assay for Activators of ClpP. ATP-dependent Clp protease proteolytic subunit (Bacillus subtilis (strain 168)), P80244. purified B. subtilis ClpP, FRET peptide cleavage, 20 min. Potency, µM (doses to about 57.5 µM), for inactives: at the highest dose activity change, negative = active. 340,000 compounds, 1.9% hits; active = well fitted falling curve with a large enough effect; inconclusive = small, poorly fitted or top-dose-only effect; inactive = no such curve, though single readings can be large or run the other way; also: potency is read from the fitted curve at half-maximal effect; the source files actives as falling curves though it sought activators and does not explain the sign; nearly all actives have a fitted effect of over 65% in size
# Target sequence (P80244 whole entry, looked up): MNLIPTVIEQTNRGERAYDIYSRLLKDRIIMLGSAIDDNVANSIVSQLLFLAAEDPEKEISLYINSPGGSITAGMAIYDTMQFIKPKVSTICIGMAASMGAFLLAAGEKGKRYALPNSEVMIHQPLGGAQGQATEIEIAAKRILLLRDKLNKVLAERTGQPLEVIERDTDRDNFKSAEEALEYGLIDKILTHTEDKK
#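 Buffer: 100 mM Tris/HCl pH8, 100 mM KCl, 0.05% low protease BSA, 2.5% glycerol, 0.01% Tween-20. ClpP 10 microg/mL final; 20 min RT; delta FRET normalized to ADEP and DMSO controls.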
# Numbers without * were called inactive; u = inconclusive; x = no result given; [ ] = remark or other dose. Only some compounds are listed: those with a hit (about 1.9% of all), similar ones and a draw of the others. Unless noted, calls follow the shape of the dose curve; as a rule, active = well fitted curve in the direction sought with a large enough effect; inconclusive = small, poorly fitted or top-dose-only effect, or another doubt; inactive = no such curve, though single readings can be large; an effect the other way counts as inactive or inconclusive.
SMILES,Integrin act MD,USP2a inh,IL2 activator,PKM2 activator,Pin1 inhibitor,ClpP mod
CCCCCCc1c(O)c2ccccc2[nH]c1=O,11%,-1%,-1,1%,2%,25µM*
Cc1cc2nnc(SC(C)C#N)n2c2ccccc12 (stereo unspecified),-16%,-2%,4,-18%,-1%,-1%
Cc1c(C)n(Cc2ccccc2)c2ccc(C(=O)NCc3ccc(OC(C)C)cc3)cc12,x,x,x,x,33%,18µM*
CCN(CC)c1ccc2cc(C(=O)NNC(=O)c3ccc(S(=O)(=O)N4CCCCC4)cc3)c(=O)oc2c1,28%,2%,59*,-15%,u,-3%
NC1=Nc2cccc3cccc1c23,7.9µM*,2%,4,0%,-13%,-2%
COc1ccc(-c2nc3ccccc3c(=O)n2Cc2ccccc2)cc1OCc1ccc(NC(C)=O)cc1,x,x,x,x,13%,x
COc1ccc(-c2csc3ncnc(Nc4ccc(OC)cc4OC)c23)cc1,x,x,x,x,12%,40µM*
N#Cc1c(C(F)(F)F)cc(-c2ccccc2)[nH]c1=O,-20%,1%,0,-12%,-4%,u
COC(=O)c1cc2c(ccn2-c2ccc(F)cc2)n1Cc1ccc(OC(C)=O)cc1,-43%,0%,1,0%,17%,28µM*
Cc1ccc(NC(=O)c2ccc(-n3nncc3-c3ccccc3)cc2)cc1,x,x,x,x,-1%,20%
O=C(Nc1ccc2c(c1)C(=O)N(CC1CCCO1)C2=O)c1ccccc1Br (stereo unspecified),-16%,1%,-3,1%,0%,22µM*
CN(C)c1ccc(/C=C2\C=Cc3ccccc32)c(Cl)c1,x,x,x,x,x,1%
COc1ccc(OC)c(-c2cc(C(=O)Nc3c(C)nn(Cc4ccc(Cl)cc4)c3C)no2)c1,-12%[7.66 µM],-6%,0,15%,-2%,35µM*
COc1ccc2[nH]c(C(=O)O)c(CCC(=O)O)c2c1,-15%,1%,0,3%,-4%,20µM*
C/C(=N\OCC(=O)OC(C)C(=O)Nc1ccc(C(N)=O)cc1)c1ccc2c(c1)OCO2 (stereo unspecified),4.5µM*,0%,-5,-4%,4%,-5%
Clc1ccccc1Cn1nnc2c(NCC3CC3)ncnc21,14%,-1%,-1,8.9µM*,0%,-2%
COC(=O)/C=C/c1cc(F)ccc1S(=O)(=O)Nc1ccccc1,x,x,x,x,x,-2%
CSc1nnc2n(C)c3c(c(=O)n12)C1(CCCC1)Cc1ccccc1-3,37%[7.66 µM],0%,-1,1%,2%,28µM*
CCCc1c(C)nc2ccc(OC)cc2c1SCCC(=O)O,4%,4%,-1,7%,u,13µM*
O=S(=O)(Nc1nc2ccccc2nc1NCCN1CCOCC1)c1cccc(Cl)c1,5%,1%,-3,1%,0%,-5%
Cc1[nH]n2c(=O)c3c(nc2c1-c1ccccc1)CCC3,12%,0%,0,-6%,1%,32µM*
CC(C)C1N=C2c3ccccc3N=C(SCC(=O)NCc3ccc(F)cc3)N2C1=O (stereo unspecified),x,x,x,x,-7%,4%
CC(=O)c1ccc(NC(=O)CSc2nc(C3CC3)nc3ccccc23)cc1,29%,0%,-4,x,0%,0%
O=S(=O)(c1ccc2c(c1)OCCO2)N1CCN(c2cccc(Cl)c2)CC1,4%,-7%,1,2.8µM*,-2%,-1%
COc1cccc(C(=O)N=c2sc3cc(S(C)(=O)=O)ccc3n2C)c1,19%,3%,0,-1%,22%,x
